Experimental data: PubChem BioAssay (Tox21)
Records with an inconclusive call do not appear. The source made the active and inactive calls. Unless noted, calls come from the whole dose curve.

Legend:
[1] = Nuclear factor erythroid 2-related factor 2/antioxidant responsive element (Nrf2/ARE) small molecule agonists: qHTS cell viability counter screen in human keratinocytes (AID 1919968; active = well fitted curve in the direction sought with a large enough effect in the repeat runs; an effect the other way counts as inactive or inconclusive; note: nearly all actives have a fitted effect of over 55% in size); settings: KeratinoSens HaCaT ARE cells viability, CellTiter-Fluor, 24 h; series mostly up to 92.4 µM
How it was run: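 Parallel cytotoxicity read: KeratinoSens HaCaT cells, compound treatment 23 h, viability by CellTiter-Fluor fluorescence 1 h post-reagent.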

[2] = Nuclear factor erythroid 2-related factor 2/antioxidant responsive element (Nrf2/ARE) small molecule agonists: luciferase reporter gene qHTS assay in human keratinocytes (AID 1919969); settings: KeratinoSens HaCaT ARE-luciferase, luminescence, 24 h; series mostly up to 92.4 µM; note: nearly all actives have a fitted effect of over 35% in size; note: potency is the fitted concentration of half-maximal effect
[3] = molecular target: Gonadotropin-releasing hormone receptor (Homo sapiens) (UniProt P30968); test: Human gonadotropin-releasing hormone receptor (GnRHR) small molecule agonists, calcium flux assay in GnRHR-HEK293 cells (AID 1920063); settings: calcium flux fluorescence, agonist mode; series mostly up to 57.6 µM; note: nearly all actives have a fitted effect of over 35% in size
Gonadotropin-releasing hormone receptor (Homo sapiens), sequence (P30968 whole entry, looked up): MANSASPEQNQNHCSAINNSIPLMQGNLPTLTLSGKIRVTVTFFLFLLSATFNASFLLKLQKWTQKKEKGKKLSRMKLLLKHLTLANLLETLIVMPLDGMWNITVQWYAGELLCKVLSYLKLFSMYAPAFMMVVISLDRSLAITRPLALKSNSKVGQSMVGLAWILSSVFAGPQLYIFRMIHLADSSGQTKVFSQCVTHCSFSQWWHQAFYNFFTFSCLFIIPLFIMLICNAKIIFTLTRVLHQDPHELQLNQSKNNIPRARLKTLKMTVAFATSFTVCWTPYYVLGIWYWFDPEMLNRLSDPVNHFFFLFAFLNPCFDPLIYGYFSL
How it was run: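 Calcium flux, agonist mode, human GnRHR stably integrated in HEK293; dye 1 h at 37 C before compound; Ex/Em=480/540 kinetic read, 3 min; 15 concentrations, triplicate.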

[4] = molecular target: KiSS-1 receptor (Homo sapiens) (UniProt Q969F8); test: Human kisspeptin (KISS1R) small molecule agonists, calcium flux assay in KISS1R-HEK293 cells (AID 1920064; active = well fitted curve in the direction sought with a large enough effect in the repeat runs; an effect the other way counts as inactive or inconclusive); settings: KISS1R-HEK293, calcium flux fluorescence, agonist; series mostly up to 76.8 µM
KiSS-1 receptor (Homo sapiens), sequence (Q969F8 whole entry, looked up): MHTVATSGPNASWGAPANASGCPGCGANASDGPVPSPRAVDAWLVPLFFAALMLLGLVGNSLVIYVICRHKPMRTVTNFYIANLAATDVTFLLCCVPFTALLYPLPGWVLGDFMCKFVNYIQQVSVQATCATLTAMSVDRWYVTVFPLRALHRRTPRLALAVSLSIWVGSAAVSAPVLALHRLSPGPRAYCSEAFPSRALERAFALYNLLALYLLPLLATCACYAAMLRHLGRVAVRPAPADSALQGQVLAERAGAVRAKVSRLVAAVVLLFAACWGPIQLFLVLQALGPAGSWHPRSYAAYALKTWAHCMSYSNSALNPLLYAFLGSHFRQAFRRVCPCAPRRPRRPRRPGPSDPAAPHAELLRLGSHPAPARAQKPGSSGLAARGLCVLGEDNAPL
How it was run: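 Triplicate 15-concentration series were applied to dye-loaded human KISS1R HEK293 cells, and agonist-evoked calcium fluorescence was captured for 3 min.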

[5] = G protein-coupled receptor (GPCR) small molecule agonists, calcium flux assay: HEK293 wild type cell line counter screen (AID 1920065); settings: HEK293 WT calcium flux, fluorescence, agonist mode; series mostly up to 57.6 µM
How it was run: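 Non-specific calcium responders were flagged by adding DMSO-dissolved compounds to dye-loaded cells and reading 480/540 nm fluorescence each second for 3 min; ATP served as positive control.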

[6] = p53 small molecule agonists, cell-based qHTS assay with human liver microsomes (AID 1963577); settings: HCT-116 p53RE-bla with human liver microsomes, ratio, 16 h; series mostly up to 66 µM;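 note: p53 response element beta-lactamase reporter cells with liver microsomes plus NADPH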
How it was run: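 Metabolically competent format: test substances, human liver microsomes and NADPH (both 0.5 mg/mL final) incubated with p53RE-bla cells 16 h at 37 C. Beta-lactamase reporter signal then quantified by fluorescence.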

[7] = p53 small molecule agonists, cell-based qHTS assay with rat liver microsomes (AID 1963578); settings: HCT-116 p53RE-bla, beta-lactamase ratio, 16 h; series mostly up to 66 µM
How it was run: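 Each plate received p53RE-bla cells, then compound, then rat liver microsomes and NADPH (both 0.5 mg/mL final). Plates were held 16 h at 37 C, and beta-lactamase activity was detected with LiveBLAzer over 2 h.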

[8] = p53 small molecule agonists, cell-based qHTS assay with human liver microsomes: qHTS cell viability counter screen (AID 1963579); settings: p53RE-bla HCT-116 viability, ATP luminescence, 16 h, HLM; series mostly up to 66 µM; note: nearly all actives have a fitted effect of over 45% in size
How it was run: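 Tox21 library compounds, delivered from DMSO stocks, were tested on p53RE-bla cells together with 0.5 mg/mL human liver microsomes and 0.5 mg/mL NADPH (final) over 16 h at 37 C; CellTiter-Glo luminescence served as the cytotoxicity measure.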

[9] = p53 small molecule agonists, cell-based qHTS assay with rat liver microsomes: qHTS cell viability counter screen (AID 1963580); settings: p53RE-bla HCT-116 + rat microsomes, ATP viability, 16 h; series mostly up to 66 µM; note: nearly all actives have a fitted effect of over 45% in size
How it was run: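 Cytotoxicity counter screen: intracellular ATP read by CellTiter-Glo luminescence in the p53 reporter wells. HCT-116 p53RE-bla cells were treated for 16 h at 37 C alongside rat liver microsomes and NADPH, each 0.5 mg/mL final.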

[10] = p53 small molecule agonists, cell-based qHTS assay: qHTS cell viability counter screen (AID 1963581); settings: p53RE-bla HCT-116 viability, ATP luminescence, 16 h; series mostly up to 66 µM; note: nearly all actives have a fitted effect of over 45% in size
How it was run: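 Multiplexed with the reporter read, a CellTiter-Glo step (30 min, room temperature) gauges ATP-based viability of HCT-116 p53RE-bla cells after 16 h compound incubation at 37 C.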

[11] = p53 small molecule agonists, cell-based qHTS assay (AID 1963582; active = well fitted activation curve with a large enough effect in the signal ratio in the repeat runs, not every such curve was filed as active; the % refers to the signal ratio); settings: HCT-116 p53RE-bla reporter, beta-lactamase FRET ratio, 16 h; series mostly up to 66 µM
How it was run: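 Beta-lactamase reporter cells (p53RE-bla) treated with compounds for 16 h at 37 C; FRET substrate, 2 h, room temperature; fluorescence intensity.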

[12] = molecular target: 5-hydroxytryptamine receptor 2A (Homo sapiens) (UniProt P28223); test: 5-hydroxytryptamine receptor 2A (HTR2A) small molecule antagonists, cell-based qHTS assay (AID 1963586); settings: HTR2A-CHO cells, DOI-induced calcium flux, fluorescence; series mostly up to 61.5 µM; note: nearly all actives have a fitted effect of over 45% in size
5-hydroxytryptamine receptor 2A (Homo sapiens), sequence (P28223 whole entry, looked up): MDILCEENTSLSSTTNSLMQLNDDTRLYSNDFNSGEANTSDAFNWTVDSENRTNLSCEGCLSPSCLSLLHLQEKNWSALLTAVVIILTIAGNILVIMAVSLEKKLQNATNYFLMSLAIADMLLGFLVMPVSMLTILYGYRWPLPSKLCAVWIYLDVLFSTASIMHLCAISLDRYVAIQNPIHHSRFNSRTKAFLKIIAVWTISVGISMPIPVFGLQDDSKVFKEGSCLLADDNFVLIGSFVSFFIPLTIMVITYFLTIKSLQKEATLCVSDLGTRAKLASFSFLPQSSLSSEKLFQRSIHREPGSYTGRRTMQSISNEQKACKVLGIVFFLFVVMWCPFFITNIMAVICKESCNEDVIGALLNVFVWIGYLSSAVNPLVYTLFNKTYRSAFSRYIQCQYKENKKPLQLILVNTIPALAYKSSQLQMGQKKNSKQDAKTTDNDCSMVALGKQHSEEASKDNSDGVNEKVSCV
How it was run: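 CHO cells stably expressing human HTR2A were plated for 18 h at 37 C, then loaded with calcium dye for 1 h. Compounds were preincubated 5 min at room temperature before DOI (4 nM solution) was added. Kinetic fluorescence was read for 3 min.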

[13] = molecular target: 5-hydroxytryptamine receptor 2A (Homo sapiens) (UniProt P28223); test: 5-hydroxytryptamine receptor 2A (HTR2A) small molecule agonists, cell-based qHTS assay (AID 1963587); settings: HTR2A-CHO cells, calcium flux fluorescence, agonist mode; series mostly up to 76.8 µM; note: nearly all actives have a fitted effect of over 30% in size
How it was run: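 Kinetic calcium-flux fluorescence (2 min, 1 sec intervals) after compound addition in agonist mode. HTR2A-CHO cells were cultured 18 h, then dye-loaded 1 h at 37 C.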

[14] = molecular target: Muscarinic acetylcholine receptor M1 (Homo sapiens) (UniProt P11229); test: Cholinergic receptor muscarinic 1 (CHRM1) small molecule antagonists, cell-based qHTS assay (AID 1963588); settings: CHRM1-CHO antagonist mode, calcium flux fluorescence; series mostly up to 61.5 µM; note: nearly all actives have a fitted effect of over 40% in size
Muscarinic acetylcholine receptor M1 (Homo sapiens), sequence (P11229 whole entry, looked up): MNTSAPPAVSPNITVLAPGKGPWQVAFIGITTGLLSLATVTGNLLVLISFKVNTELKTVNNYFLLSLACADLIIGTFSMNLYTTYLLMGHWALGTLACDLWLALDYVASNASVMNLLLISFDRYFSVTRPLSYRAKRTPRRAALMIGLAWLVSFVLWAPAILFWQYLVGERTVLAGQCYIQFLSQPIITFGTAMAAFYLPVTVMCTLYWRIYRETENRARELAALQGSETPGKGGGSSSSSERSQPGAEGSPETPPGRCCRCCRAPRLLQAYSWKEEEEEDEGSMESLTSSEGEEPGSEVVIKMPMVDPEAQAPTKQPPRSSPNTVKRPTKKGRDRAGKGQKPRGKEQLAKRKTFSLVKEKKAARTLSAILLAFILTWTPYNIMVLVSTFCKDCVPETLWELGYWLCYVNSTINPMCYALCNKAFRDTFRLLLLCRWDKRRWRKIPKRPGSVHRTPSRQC
How it was run: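 Compounds were tested at 15 concentrations in three independent runs. Dye-loaded CHRM1-CHO cells were exposed 5 min at room temperature before stimulation by acetylcholine added at 50nM. Intracellular calcium was read kinetically on FDSS for 3 min.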

[15] = molecular target: Muscarinic acetylcholine receptor M1 (Homo sapiens) (UniProt P11229); test: Cholinergic receptor muscarinic 1 (CHRM1) small molecule agonists, cell-based qHTS assay (AID 1963589); settings: CHRM1-CHO cells, agonist mode, calcium flux fluorescence; series mostly up to 76.8 µM; note: nearly all actives have a fitted effect of over 35% in size
How it was run: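 qHTS, 15-point titration, 3 independent runs: compounds pin-transferred onto dye-loaded CHRM1-CHO cells (human M1), calcium fluorescence followed every second to detect agonism.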

[16] = cAMP Responsive Elements (CRE) small molecule agonists, cell-based qHTS assay (AID 1963590); settings: CRE-bla HEK293T, beta-lactamase FRET ratio, 3 h; series mostly up to 92.4 µM
How it was run: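 Quantitative HTS for CRE agonists: HEK 293T CRE-bla cells, overnight plating, 3 h compound incubation at 37 C/5% CO2, then 2 h room-temperature LiveBLAzer B/G FRET substrate loading.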

[17] = cAMP Responsive Elements (CRE) small molecule antagonists, cell-based qHTS assay (AID 1963591; active = well fitted inhibition curve with a large enough effect in the signal ratio in the repeat runs, not every such curve was filed as active; the % refers to the signal ratio); settings: CRE-bla HEK293T, beta-lactamase FRET ratio; series mostly up to 92.4 µM
How it was run: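 Fluorescence intensity from cleaved LiveBLAzer B/G substrate (2 h, room temperature) quantified CRE-bla activity in HEK 293T cells exposed 3 h to compound with 0.25 uM final NKH477.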

[18] = molecular target: Beta-2 adrenergic receptor (Homo sapiens) (UniProt P07550); test: Adrenergic beta2 receptor (ADRB2) small molecule antagonists, cell-based qHTS assay (AID 1963592); settings: CHO-ADRB2 cells, isoproterenol-stimulated cAMP HTRF ratio, 0.5 h; series mostly up to 92.4 µM; note: nearly all actives have a fitted effect of over 50% in size
Beta-2 adrenergic receptor (Homo sapiens), sequence (P07550 whole entry, looked up): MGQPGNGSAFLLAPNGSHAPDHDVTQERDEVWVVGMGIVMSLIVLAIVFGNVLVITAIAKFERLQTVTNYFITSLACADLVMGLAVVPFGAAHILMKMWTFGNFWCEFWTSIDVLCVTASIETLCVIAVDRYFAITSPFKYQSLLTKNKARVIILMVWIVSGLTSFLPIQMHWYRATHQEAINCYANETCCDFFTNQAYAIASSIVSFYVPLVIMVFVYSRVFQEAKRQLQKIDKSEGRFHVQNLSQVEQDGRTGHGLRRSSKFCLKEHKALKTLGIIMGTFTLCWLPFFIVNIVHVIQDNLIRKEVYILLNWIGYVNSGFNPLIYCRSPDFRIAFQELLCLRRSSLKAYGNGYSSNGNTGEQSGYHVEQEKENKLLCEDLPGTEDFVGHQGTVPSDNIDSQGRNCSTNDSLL
How it was run: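 Assay format: CHO-ADRB2 cells, 18-20hr seeding at 37C/5% CO2, then compound plus 1nM isoproterenol agonist mix for 0.5hr RT. Homogeneous time-resolved fluorescence cAMP detection after 1hr, expressed as 665/615 nm ratio.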

[19] = molecular target: D(2) dopamine receptor (Homo sapiens) (UniProt P14416); test: Dopamine D2 receptor (DRD2) small molecule agonists, cell-based qHTS assay (AID 1963594); settings: HEK293-DRD2 cAMP HTRF, agonist mode, 30 min; series mostly up to 92.4 µM; note: nearly all actives have a fitted effect of over 35% in size
D(2) dopamine receptor (Homo sapiens), sequence (P14416 whole entry, looked up): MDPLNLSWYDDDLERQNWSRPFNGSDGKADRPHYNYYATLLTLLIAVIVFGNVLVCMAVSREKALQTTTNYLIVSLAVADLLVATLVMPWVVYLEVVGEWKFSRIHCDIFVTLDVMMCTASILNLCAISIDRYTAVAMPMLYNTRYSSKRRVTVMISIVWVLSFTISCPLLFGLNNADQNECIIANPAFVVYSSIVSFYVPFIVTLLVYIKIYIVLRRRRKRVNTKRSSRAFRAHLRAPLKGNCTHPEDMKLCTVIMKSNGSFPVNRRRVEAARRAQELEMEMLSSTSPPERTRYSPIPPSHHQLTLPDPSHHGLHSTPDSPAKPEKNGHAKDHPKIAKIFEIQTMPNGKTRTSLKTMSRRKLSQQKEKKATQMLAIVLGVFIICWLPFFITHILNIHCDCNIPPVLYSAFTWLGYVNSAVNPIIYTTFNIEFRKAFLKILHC
How it was run: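 cAMP accumulation in DRD2-HEK293 cells measured by HTRF after 1 h detection; compounds added 10 min before NKH477 (200nM […]) forskolin-analogue stimulation, 30 min at room temperature, with Ro20-1724 present at 0.1 mM final.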

[20] = molecular target: D(2) dopamine receptor (Homo sapiens) (UniProt P14416); test: Dopamine D2 receptor (DRD2) small molecule antagonists, cell-based qHTS assay (AID 1963595; active = well fitted inhibition curve with a large enough effect in the signal ratio in the repeat runs, with a control signal flat; the % refers to the signal ratio); settings: HEK293-DRD2 cAMP HTRF antagonist mode; series mostly up to 92.4 µM
How it was run: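 DRD2-HEK293; 0.1 mM Ro20-1724; cpd 10 min RT; NKH477 200 nM + quinpirole 12 nM, 30 min RT; HTRF cAMP (cAMP-d2/anti-cAMP cryptate), 665/620 nm ratio after 1 h.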

Measured: Potency

CC(C)[C@H]1CC[C@@H](C)CC1=O
inactive: all assays above

CC(O)CNCC(C)O (centres undefined)
inactive: all assays above

CNC(=O)Nc1ccc(Cl)c(Cl)c1
inactive: all assays above

CCN[C@H]1CN(CCCOC)S(=O)(=O)c2sc(S(N)(=O)=O)cc21
not listed: [19]
inactive: all other assays above

CC(COC(=O)c1ccccc1)OC(=O)c1ccccc1 (centres undefined)
inactive: all assays above

CC[C@@H]1C[C@H](N(Cc2cc(C(F)(F)F)cc(C(F)(F)F)c2)C(C)=O)c2cc(C(F)(F)F)ccc2N1C(=O)OC(C)C
inactive: all assays above

Nc1nnnn1-c1ccccc1
not listed: [19]
inactive: all other assays above

COC(=O)c1ccccc1C
not listed: [19]
inactive: all other assays above

C=CCCC(=O)/C=C/C1C(C)=CCCC1(C)C (centres undefined)
active: [2] 54.5 µM
inactive: all other assays above

C=CCOC(=O)CCCCCC
not listed: [19]
inactive: all other assays above

COc1ccc(Br)c(C)c1
not listed: [19]
inactive: all other assays above

CC(=O)c1ccc(O)c(C(N)=O)c1
not listed: [19]
inactive: all other assays above

NC(=O)NC1N=C([O][Al])NC1=O (centres undefined)
inactive: all assays above

CC(C)N=C=NC(C)C
inactive: all assays above

CCCCCCCOC(C)=O
inactive: all assays above

CC[C@H](C)[C@@H](C(=O)O)n1sc2ccccc2c1=O
active: [2] 54.5 µM
not listed: [20]
inactive: all other assays above

CCOC(=O)[C@H](CCc1ccccc1)N[C@@H](C)C(=O)N1C(=O)N(C)C[C@H]1C(=O)O
inactive: all assays above

CCC(CO)(CO)CO
inactive: all assays above

CCCCCC1CCCC(=O)O1 (centres undefined)
inactive: all assays above

COC(=O)c1c(Cl)c(Cl)c(C(=O)OC)c(Cl)c1Cl
active: [2] 30.6 µM
inactive: all other assays above

CC(=O)N(O)CCCCCNC(=O)CCC(=O)N(O)CCCCCNC(=O)CCC(=O)N(O)CCCCCN
not listed: [20]
inactive: all other assays above

CCCC=O
not listed: [20]
inactive: all other assays above

Cn1ccnc1
inactive: all assays above

CCCCC(CC)COP(=O)(OCC(CC)CCCC)OCC(CC)CCCC (centres undefined)
inactive: all assays above

FC(F)(F)/C(=N\OCC1OCCO1)c1ccc(Cl)cc1
not listed: [20]
inactive: all other assays above

Cc1cccc2cccnc12
inactive: all assays above

CCCC(=O)CC
inactive: all assays above

c1ccc(CCCc2ccncc2)cc1
active: [2] 48.6 µM
inactive: all other assays above

CNC(=O)NC
inactive: all assays above

CCC(C)(Oc1ccc(C2(c3ccc(OC(C)(CC)C(=O)O)cc3)CCCCC2)cc1)C(=O)O (centres undefined)
not listed: [20]
inactive: all other assays above
